Screens (PubChem)
PP1 inh: PP1-alpha phosphatase inhibitors, primary screen, counter-screen for PP5 inhibitor project, biochemical, fluorescence, OMFP substrate, single point | hit rate 0.9% among 320,000 | purified PP1alpha | inhibition, % at 6.7 µM | Serine/threonine-protein phosphatase PP1-alpha catalytic subunit (Homo sapiens), P62136;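 active = inhibition above the mean inhibition of all tested compounds plus 3 SD, computed separately for each screening campaign, cut at about 15% in these data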
Target sequence (P62136 whole entry, looked up): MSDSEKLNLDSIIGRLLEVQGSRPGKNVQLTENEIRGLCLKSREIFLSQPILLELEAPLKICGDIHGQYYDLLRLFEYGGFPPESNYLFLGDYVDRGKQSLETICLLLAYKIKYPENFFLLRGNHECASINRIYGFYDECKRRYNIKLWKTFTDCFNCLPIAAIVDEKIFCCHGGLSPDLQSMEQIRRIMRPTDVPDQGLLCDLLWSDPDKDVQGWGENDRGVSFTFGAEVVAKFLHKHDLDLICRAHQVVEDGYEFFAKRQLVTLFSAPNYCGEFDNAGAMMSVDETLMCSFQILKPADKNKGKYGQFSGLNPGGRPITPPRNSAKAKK
Calb FLC: C. albicans growth inhibition with fluconazole, primary screen, CaCi-2 strain, Alamar Blue fluorescence; AID 1979, 2009; C. albicans CaCi-2 (fluconazole-resistant clinical isolate) + fluconazole, 48 h; growth inhibition, % (no concentration beside the values); hit rate 0.57% among 300,000;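 active = growth inhibition above about 58% in most replicates, limit read from the data, passing the limit was not always enough; inconclusive = exactly half the replicates above a set limit; inactive = most replicates below a set limit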;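 note: all wells also contain fluconazole at 8 µg/ml as a sub-toxic cotreatment; 0% = median of DMSO wells and 100% = median of geldanamycin control wells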
PP5 primary: PP5 phosphatase inhibitors, primary screen, biochemical, fluorescence | Serine/threonine-protein phosphatase 5 (Homo sapiens), P53041 | purified PP5c, OMFP substrate fluorescence | inhibition, % at 6.7 µM | hit rate 0.18% among 320,000 | AID 1987, 2009;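 active = inhibition above the campaign's mean inhibition across all tested compounds plus 3 SD, cut at about 9.5% in these data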;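 note: 0% = DMSO only and 100% = 100 µM cantharidin control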
CSC inhib: cancer stem cell viability inhibitors, primary screen, luminescence; cancer stem cell-like cells viability; inhibition, % at 7.5 µM; AID 2717, 2010; hit rate 1.1% among 300,000; in the data active = inhibition above about 75%; inconclusive = no clear call, values can overlap the other calls; tested in HMLE shEcad cells
ALR inh: inhibitors of human ALR sulfhydryl oxidase, primary screen, biochemical, H2O2 detection, HRP-luminol luminescence, single point | FAD-linked sulfhydryl oxidase ALR (Homo sapiens), P55789 | purified ALR, DTT oxidation | inhibition, % (concentration not given with the values) | hit rate 3.8% among 290,000 | AID 485317, 2010;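 active = mean replicate inhibition above about 79%, with every replicate also reaching it, limit read from the data; inconclusive = only one of the two criteria met; inactive = mean below limit and not every replicate reaching it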
Target sequence (P55789 whole entry, looked up): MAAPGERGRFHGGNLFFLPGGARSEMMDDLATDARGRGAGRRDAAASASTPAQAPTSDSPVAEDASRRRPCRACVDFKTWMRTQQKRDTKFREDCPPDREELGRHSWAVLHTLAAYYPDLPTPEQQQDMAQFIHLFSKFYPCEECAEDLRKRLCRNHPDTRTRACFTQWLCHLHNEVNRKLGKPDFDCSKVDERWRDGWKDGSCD
PP1 confirm: PP1 phosphatase inhibitors, confirmation, biochemical, fluorescence, OMFP substrate, triplicate. shares compounds with PP1 inh. purified PP1alpha. inhibition, % at 6.7 µM. hit rate 52% among 1,900;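 active = mean PP1 inhibition above a set limit taken from the earlier primary screen, cut at about 15% in these data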
PP5 inh counter: PP5 phosphatase inhibition by PP1 hits, confirmation, counter-screen for PP1 inhibitor project, biochemical, fluorescence, triplicate; hit rate 4% among 1,900; shares compounds with PP1 inh; AID 2360, 2010; purified PP5c, OMFP fluorescence; inhibition, % at 6.7 µM;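 active = mean PP5 inhibition over triplicate wells above about 9.5% taken from the earlier PP1 screen, limit read from the data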
Starred values were filed as active, the others as inactive; ? = inconclusive; . = not tested or not shown. Hits are enriched below; roughly 5.4% of the tested compounds scored in any of these assays.

SMILES | PP1 inh | Calb FLC | PP5 primary | CSC inhib | ALR inh | PP1 confirm | PP5 inh counter
O=[N+]([O-])c1cc(CN2CCN(c3ccccc3)CC2)c(O)c2ncccc12 | 19.1* | 100.5* | 3.2 | -5.2 | -18.2 | 29.1* | 1.3
CC(C)NC(=O)NC(=O)CSc1nnc(COc2ccccc2F)n1C(C)C1CC2CCC1C2 (stereo not drawn) | 21.3* | 17.1 | 10.1* | . | . | 5.3 | 3.4
O=C(CN1C(=O)/C(=C2\SC(=S)N(CCS(=O)(=O)O)C2=O)c2ccccc21)Nc1cccc(Br)c1 | 36.6* | 2.5 | 1.8 | -4.5 | . | 38.8* | -1.6
CC1CCCN(S(=O)(=O)c2ccc(C(=O)Nc3nnc(-c4ccccc4Cl)o3)cc2)C1 (stereo not drawn) | -0.7 | -5.6 | 1.3 | 21.6 | -4.8 | . | .
O=C(Nc1ccc(Oc2ccc3c(c2)C(=O)N(c2ccc(O)cc2)C3=O)cc1)c1cccs1 | 22.0* | 4.4 | -2.5 | -8.4 | . | 9.7 | -5.3
O=C(O)C1C2CCC(O2)C1C(=O)NCc1ccncc1 (stereo not drawn) | 19.7* | 6.4 | 36.7* | -12.9 | -5.3 | 15.4* | 25.9*
O=C(c1cccs1)N1N=C(c2ccccc2)CC1c1ccccc1O (stereo not drawn) | 25.0* | 31.0 | -5.4 | 4.4 | -3.8 | 18.9* | -2.6
COc1cccc(C(=O)N2N=C(c3cccc(OC)c3)CC2(O)C(F)(F)F)c1 (stereo not drawn) | -2.0 | 8.6 | 2.7 | -1.1 | -3.0 | . | .
N#CC1=C(N)Oc2ccc3ccc(O)cc3c2C1c1cccnc1 (stereo not drawn) | -2.6 | 7.0 | 1.8 | -10.0 | 16.3 | . | .
CCn1cc(C(=O)O)c(=O)c2cc(F)c(N3CCN(S(=O)(=O)c4ccc(NC(C)=O)cc4)CC3)cc21 | 42.0* | -0.5 | 4.5 | -29.0 | -0.9 | 31.6* | -5.0
COC(=O)c1cc(OC)c(OC)cc1NC(=O)Nc1ccc(OC)cc1 | -7.9 | 7.2 | -8.0 | 9.9 | -4.6 | . | .
O=C(N/N=C/c1c[nH]c2ccccc12)C1CC1c1ccccc1 (stereo not drawn) | 5.2 | -13.0 | 6.3 | . | 17.1 | . | .
Cc1nnsc1C(=O)N1CCCC(Nc2ccc(C(C)C)cc2)C1 (stereo not drawn) | -2.0 | -10.9 | -0.9 | 7.3 | 72.5 | . | .
COc1ccc(-n2c(CNC(=O)COc3ccccc3)n[nH]c2=S)cc1 | -1.8 | -13.5 | 1.8 | -10.9 | 0.2 | . | .
CCC(=O)Nc1ccc(C(=O)COC(=O)c2nc3nccc(C)n3n2)cc1 | 20.1* | . | 1.7 | -8.7 | -1.7 | 8.5 | -0.4
CCOC(=O)c1cnc(-n2nc(C)cc2C)nc1NCc1ccccc1 | 53.6* | -12.9 | 7.0 | 18.4 | 4.4 | 58.2* | 0.6
NNc1nc(-c2ccccc2)cc(-c2ccccc2O)n1 | 4.2 | ? | 3.0 | 30.5 | -14.1 | . | .
c1ccc(CCNc2nc(-c3ccccn3)cs2)cc1 | 35.0* | -20.2 | 4.2 | 26.3 | . | 44.1* | 5.1
CCN(CC)CCN1C(=O)/C(=C\c2ccc(Cl)c([N+](=O)[O-])c2)SC1=Nc1ccc(OC)cc1 | 18.7* | 10.4 | 3.2 | ? | -4.9 | -5.9 | 1.6
O=C1/C(=C\c2cccnc2)Sc2ccccc21 | 18.9* | -5.1 | 2.8 | 12.5 | 4.0 | 16.4* | -3.2
CC(=O)NCCC(=O)NCc1ccc(F)cc1 | 19.1* | 6.8 | -0.5 | 11.1 | -3.8 | -5.7 | -6.6
CCOC(=O)c1sc(-c2ccc(Cl)cc2)nc1O | 24.5* | -1.9 | 0.7 | -1.9 | 14.4 | 17.9* | -3.4
CC1=C(C(=O)Nc2ccccc2)C(c2ccco2)C(C#N)=C(SCc2ccccc2)N1 (stereo not drawn) | 22.9* | 5.4 | 3.0 | ? | 4.8 | 0.3 | -5.9
O=C(/C=C/c1ccccc1)NC(=S)NNC(=O)c1cnccn1 | 21.7* | 67.4 | 0.5 | 86.8* | . | 23.9* | -3.3
CCOC(=O)c1cnc(-n2nc(C)cc2C)nc1NC(C)c1ccccc1 (stereo not drawn) | 39.1* | -9.5 | 1.6 | . | -1.4 | 53.3* | 5.5
SMILES | PP1 inh | Calb FLC | PP5 primary | CSC inhib | ALR inh | PP1 confirm | PP5 inh counter
Cc1ccc(S(=O)(=O)NCc2c(-c3ccccc3)noc2C)cc1 | -2.3 | -3.0 | 2.0 | -19.4 | 6.1 | . | .
CCOC(=O)CC1NCCc2c1[nH]c1ccc(OC)cc21 (stereo not drawn) | -0.5 | -41.0 | 1.7 | 0.5 | 7.2 | . | .
CN(CC(=O)Nc1ccc(S(=O)(=O)N2CCCC2)cc1)Cc1ccc(Cl)cc1 | 5.2 | 1.3 | 5.0 | 8.7 | 0.6 | . | .
CN(C)CCCN1c2ccccc2CCc2ccc(Cl)cc21 | 0.8 | . | 1.0 | 8.4 | 67.0 | . | .
O=S(=O)(Nc1cc(S(=O)(=O)N2CCOCC2)ccc1N1CCOCC1)c1ccc2c(c1)OCCO2 | 0.2 | 5.3 | -2.9 | -4.5 | 1.9 | . | .
CCc1ccc(NC(=O)C2C3CCC(O3)C2C(=O)O)cc1 (stereo not drawn) | 74.2* | -0.5 | 79.5* | 12.7 | -4.8 | 17.8* | 37.5*
O=C(CSc1nc2ccc(Nc3nc(N4CCOCC4)nc(N4CCOCC4)n3)cc2s1)N1CCOCC1 | -4.5 | 8.6 | 1.1 | 1.6 | ? | . | .
CCCOc1ccc(CNC(=O)Cc2cccs2)cc1 | 3.2 | -4.0 | 2.5 | 5.9 | 9.4 | . | .
CCOC(=O)Cc1c(C)nc2c(-c3ccccc3)c(C)nn2c1C | -2.9 | 6.6 | 1.6 | -10.3 | 7.5 | . | .
Cn1c(SCC(=O)c2ccc3c(c2)Cc2ccccc2-3)nnc1-c1ccccc1 | 26.0* | -12.0 | 3.2 | -13.8 | -11.9 | 31.5* | -1.2
CCOC(=O)c1c(C)c(C(=O)NC2CCCCC2)c(C)n1CC | . | 22.3 | . | . | . | . | .
CCc1ccc2c(CN(CC)Cc3nc4ccccc4c(=O)[nH]3)cc(=O)oc2c1 | -1.3 | -7.3 | 1.0 | -7.9 | -3.3 | . | .
COc1cc(/C=N/NC(=O)COc2c(C)cc([N+](=O)[O-])cc2C)ccc1OC(=O)c1ccccc1Br | 21.1* | -11.0 | 2.2 | 5.0 | -0.1 | 17.4* | 0.0
O=C(O)c1oc2ccccc2c1CSc1ccccn1 | -3.8 | -6.1 | -3.6 | -1.4 | 29.8 | . | .
Nc1c(S(=O)(=O)c2cccs2)c2nc3ccccc3nc2n1CC1CCCO1 (stereo not drawn) | -3.4 | . | -0.8 | -10.2 | 36.3 | . | .
COc1cccc(OCCSc2nc3ccccc3c(=O)[nH]2)c1 | -1.0 | 43.8 | -1.5 | 1.8 | -11.5 | . | .
CC(=O)c1cnc2nc(SCc3ccccc3C)nn2c1C | . | -9.4 | . | -13.4 | -4.2 | . | .
CCOc1ccc(CCNC(=O)c2[nH]c(C)c(C(C)=O)c2CC)cc1OCC | 1.0 | -0.4 | 0.5 | 0.3 | -15.1 | . | .
c1ccc(-c2nccc(-c3ccc(-n4cnc5ccccc54)cc3)n2)cc1 | 18.1* | 11.4 | 2.8 | 6.4 | -1.0 | 24.5* | -0.2
COCCNC(=O)CN(CCc1ccccc1)S(=O)(=O)c1ccc(Br)cc1 | 32.6* | -0.6 | 3.0 | -3.5 | -8.7 | -0.7 | -1.1
